Several values for one entry are separate records, joined by “and”; a condition that tells them apart may be missing. Identical values can stand only once. Results filed as inconclusive are left out. More than one record can exist for a structure, and the calls need not agree. Activity calls are given as the source filed them. Unless noted, the call rests on the fitted dose curve; in most records, active means well fitted curve in the direction sought with a large enough effect in the repeat runs; inconclusive means weak or mixed curves; inactive means no such curve, though single readings can be large; an effect the other way counts as inactive or inconclusive.
What was measured:
[1] = molecular target: Retinoic acid receptor RXR-alpha (Homo sapiens) (UniProt P19793); experiment: qHTS assay to identify small molecule agonists of the RXR signaling pathway (AID 1159527; calls by dose curve; further: nearly all actives have a fitted effect of over 35% in size; further: potency means the concentration at half of the fitted maximal effect)
Method in brief: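 GeneBLAzer RXR-alpha-UAS-bla HEK 293T cells in 2% charcoal-stripped FBS medium were exposed to compounds for 16 hr at 37 C in agonist mode. Beta-lactamase reporter read as 460/530 nm FRET ratio after 2 hr substrate loading.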

[2] = qHTS assay to identify small molecule antagonists of the retinoid acid receptor (RAR) signaling pathway - cell viability counter screen (AID 1159551); further: nearly all actives have a fitted effect of over 35% in size
Method in brief: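 C3RL4 cells were seeded overnight at 37 C, then treated with compounds plus 1 uM (final) retinol for 6 h at 37 C. Viability was read as ATP by CellTiter-Glo luminescence after 30 min at room temperature.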

[3] = qHTS assay to identify small molecule antagonists of the retinoic acid receptor (RAR) signaling pathway (AID 1159552; further: nearly all actives have a fitted effect of over 50% in size)
Method in brief: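 Retinol signaling pathway inhibitors screened in C3RL4 RARE-luciferase reporter cells seeded overnight at 37 C, then compounds added with 1 uM (final) retinol as pathway substrate. After 6 hr at 37 C, luciferase luminescence read after 30 min at room temperature.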

[4] = qHTS assay to identify small molecule agonists of the retinoic acid receptor (RAR) signaling pathway (AID 1159553); further: potency means the concentration at half of the fitted maximal effect
Method in brief: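 C3RL4 cells carrying a RARE luciferase reporter were plated overnight at 37 C, then exposed to compounds in DMSO for 6 hr at 37 C and 5% CO2. Luminescence was read 30 min after luciferase reagent addition at room temperature.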

[5] = qHTS assay to identify small molecule antagonists of the estrogen related receptor (ERR) signaling pathway from Tox21 library - cell viability counter screen (AID 1224834); further: nearly all actives have a fitted effect of over 30% in size; further: potency means the concentration at half of the fitted maximal effect
Method in brief: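 ERR reporter cells were plated 6 h before compound addition, then exposed to test compounds in DMSO for 17.5 h at 37 C. Viability was read as CellTiter-Fluor fluorescence after a 30-minute incubation at 37 C.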

[6] = molecular target: Luciferin 4-monooxygenase (Photinus pyralis) (UniProt P08659); experiment: qHTS assay to identify small molecule inhibitors of firefly luciferase (AID 1224835); further: nearly all actives have a fitted effect of over 25% in size; further: potency means the concentration at half of the fitted maximal effect
Method in brief: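 Quantitative HTS format; KM concentrations of both substrates. Purified P. pyralis FLuc activity quantified from luminescence images.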

[7] = qHTS assay to identify small molecule agonists of the constitutive androstane receptor (CAR) signaling pathway - cell viability counter screen (AID 1224836); further: nearly all actives have a fitted effect of over 45% in size; further: potency means the concentration at half of the fitted maximal effect
Method in brief: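 HepG2 cells stably carrying hCAR and a CYP2B6-2.2kb reporter; 15-concentration compounds plus PK11195 (final 0.75 uM), 23 hr at 37 C/5% CO2. Viability read by CellTiter-Fluor fluorescence.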

[8] = qHTS assay to identify small molecule antagonists of the constitutive androstane receptor (CAR) signaling pathway - cell viability counter screen (AID 1224837); further: nearly all actives have a fitted effect of over 45% in size; further: potency means the concentration at half of the fitted maximal effect
Method in brief: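 HepG2 cells stably expressing hCAR and a CYP2B6-2.2kb reporter were plated and pre-incubated 4 hr at 37 C/5% CO2, then given compounds at 15 concentrations plus 50 nM CITCO (final). After 23 hr, viability was read by CellTiter-Fluor fluorescence.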

[9] = molecular target: Nuclear receptor subfamily 1 group I member 3 (Homo sapiens) (UniProt Q14994); experiment: qHTS assay to identify small molecule antagonists of the constitutive androstane receptor (CAR) signaling pathway (AID 1224838); further: nearly all actives have a fitted effect of over 40% in size
Method in brief: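 HepG2 cells stably co-transfected with hCAR and a CYP2B6-2.2kb luciferase reporter were seeded 4 h before compound addition at 15 concentrations. Cells were stimulated with 50 nM CITCO (final) for 24 h at 37 C; luciferase luminescence was then read.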

[10] = molecular target: Nuclear receptor subfamily 1 group I member 3 (Homo sapiens) (UniProt Q14994); experiment: qHTS assay to identify small molecule agonists of the constitutive androstane receptor (CAR) signaling pathway (AID 1224839); further: nearly all actives have a fitted effect of over 15% in size; further: potency means the concentration at half of the fitted maximal effect
Method in brief: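 HepG2 cells stably co-transfected with hCAR and a CYP2B6-2.2kb luciferase reporter; compounds at 15 concentrations with 0.75 uM PK11195 present. After 24 hr at 37 C, luciferase read by ONE-Glo luminescence.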

[11] = qHTS assay to identify small molecule antagonists of the estrogen related receptor signaling pathway with the pleiotropic PPARgamma coactivator (PGC) from Tox21 10K library - cell viability counter screen (AID 1224840; active means well fitted cell-killing curve with a large enough effect in the repeat runs, not every such curve was filed as active; further: nearly all actives have a fitted effect of over 40% in size; further: potency means the concentration at half of the fitted maximal effect)
Method in brief: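 PGC/ERR cells were seeded at 2,000 cells/well and left 6 hours at 37 C/5% CO2 before pin-tool addition of compounds in DMSO. After 17.5 hours at 37 C, CellTiter-Fluor was added and fluorescence read 30 minutes later.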

[12] = qHTS assay to identify small molecule agonists of the RXR signaling pathway - cell viability counter screen (AID 1159529); further: series mostly up to about 77 µM; nearly all actives have a fitted effect of over 50% in size
Method in brief: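 RXR-alpha-UAS-bla HEK 293T cells in medium with 2% charcoal-stripped FBS were pre-incubated 5 hr, then compound-treated 16 hr at 37 C. Viability was read by CellTiter-Glo luminescence in the same wells as the beta-lactamase assay, with tetraoctyl ammonium bromide as positive control.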

[13] = qHTS assay to identify small molecule antagonists of the estrogen related receptor signaling pathway with the pleiotropic PPARgamma coactivator (PGC) from Tox21 10K library (AID 1224841; call rule not given here; further: actives are mostly falling curves and most rising ones were filed inactive; nearly all actives have a fitted effect of over 50% in size; further: potency means the concentration at half of the fitted maximal effect)
Method in brief: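 PGC/ERR reporter cells were seeded at 2,000 cells/well and held 6 hours at 37 C/5% CO2 before pin-tool addition of compounds in DMSO. After 18 hours at 37 C, One-Glo was added and luminescence read after 30 minutes at room temperature.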

[14] = qHTS assay to identify small molecule agonists of the estrogen related receptor signaling pathway with the pleiotropic PPARgamma coactivator (PGC) from Tox21 10K library (AID 1224842); further: nearly all actives have a fitted effect of over 15% in size
Method in brief: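 PGC/ERR reporter cells (NTP line) were seeded 2,000 per well, rested 6 h at 37 C/5% CO2, then pin-dosed with compounds in DMSO for 18 h at 37 C; luciferase read by One-Glo luminescence after 30 min at room temperature.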

Measured: Potency

Chain of Retinoic acid receptor RXR-alpha (Homo sapiens) (P19793 whole entry, looked up): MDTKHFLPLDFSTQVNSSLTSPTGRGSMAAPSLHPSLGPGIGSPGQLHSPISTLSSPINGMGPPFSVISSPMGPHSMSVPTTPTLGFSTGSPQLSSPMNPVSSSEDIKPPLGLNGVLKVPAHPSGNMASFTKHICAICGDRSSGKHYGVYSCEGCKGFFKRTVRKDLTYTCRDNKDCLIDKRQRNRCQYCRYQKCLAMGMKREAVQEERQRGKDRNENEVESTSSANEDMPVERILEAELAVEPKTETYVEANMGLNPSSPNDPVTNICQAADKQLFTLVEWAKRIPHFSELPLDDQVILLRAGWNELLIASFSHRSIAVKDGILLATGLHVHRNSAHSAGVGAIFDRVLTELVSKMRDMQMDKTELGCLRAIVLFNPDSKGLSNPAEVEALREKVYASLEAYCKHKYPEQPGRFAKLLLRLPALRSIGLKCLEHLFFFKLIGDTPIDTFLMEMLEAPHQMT
Chain of Nuclear receptor subfamily 1 group I member 3 (Homo sapiens) (Q14994 whole entry, looked up): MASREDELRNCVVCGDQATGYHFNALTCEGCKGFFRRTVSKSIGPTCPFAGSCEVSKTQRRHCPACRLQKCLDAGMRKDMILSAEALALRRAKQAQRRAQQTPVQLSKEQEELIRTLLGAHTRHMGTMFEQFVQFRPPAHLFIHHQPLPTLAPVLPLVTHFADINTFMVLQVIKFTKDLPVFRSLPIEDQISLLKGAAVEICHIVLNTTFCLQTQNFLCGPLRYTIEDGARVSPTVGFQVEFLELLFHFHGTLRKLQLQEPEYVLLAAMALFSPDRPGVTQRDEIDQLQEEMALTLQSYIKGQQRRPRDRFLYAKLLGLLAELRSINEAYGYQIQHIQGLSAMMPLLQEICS
Chain of Luciferin 4-monooxygenase (Photinus pyralis) (P08659 whole entry, looked up): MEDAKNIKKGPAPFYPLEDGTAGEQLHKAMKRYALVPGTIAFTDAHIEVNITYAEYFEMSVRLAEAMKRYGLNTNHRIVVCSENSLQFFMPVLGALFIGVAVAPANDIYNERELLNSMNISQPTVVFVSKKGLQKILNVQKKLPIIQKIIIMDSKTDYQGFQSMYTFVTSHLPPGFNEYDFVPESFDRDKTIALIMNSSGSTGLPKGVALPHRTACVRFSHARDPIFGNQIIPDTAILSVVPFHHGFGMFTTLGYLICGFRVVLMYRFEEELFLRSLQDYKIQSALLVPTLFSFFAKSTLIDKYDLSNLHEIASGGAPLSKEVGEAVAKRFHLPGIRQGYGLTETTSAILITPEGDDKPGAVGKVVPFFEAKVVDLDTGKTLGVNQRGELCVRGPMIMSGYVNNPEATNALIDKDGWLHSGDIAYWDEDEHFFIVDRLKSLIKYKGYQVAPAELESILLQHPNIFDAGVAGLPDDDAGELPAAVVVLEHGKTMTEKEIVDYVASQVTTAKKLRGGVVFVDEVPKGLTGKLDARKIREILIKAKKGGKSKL

CCCCCCCCCCN
inactive: [1] | [2] | [3] | [4] | [5] | [6] | [7] | [8] | [9] | [10] | [11]

COc1ccccc1OCC(O)CO (stereo not given)
inactive: [1] | [2] | [5] | [6] | [7] | [8] | [11]

CNC(=S)N(C)C
inactive: [1] | [2] | [3] | [4] | [5] | [6] | [7] | [8] | [9] | [10] | [11]

COc1ccc(OC)cc1
inactive: [1] | [12] | [2] | [5] | [6] | [7] | [8] | [9] | [10] | [11] | [13] | [14]

CC1(C)OC[C@@H]2O[C@@]3(C(=O)O)OC(C)(C)O[C@H]3[C@@H]2O1
21.9 µM (active) and inactive: [1]
inactive: [2] | [3] | [4] | [5] | [6] | [7] | [8] | [9] | [10] | [11]

Cc1ccc([N+](=O)[O-])cc1S(=O)(=O)O
inactive: [1] | [2] | [3] | [4] | [5] | [6] | [7] | [8] | [11] | [13] | [14]

Nc1nc(N)nc(-c2ccccc2)n1
inactive: [1] | [2] | [3] | [4] | [5] | [6] | [7] | [8] | [9] | [10] | [11]

CCc1ccccc1CC
inactive: [1] | [2] | [5] | [6] | [7] | [8] | [11] | [13] | [14]

CCOCCOCCOCCO
inactive: [1] | [2] | [3] | [4] | [5] | [6] | [7] | [8] | [9] | [10] | [11]

CC(C)(C#N)c1cc(Cn2cncn2)cc(C(C)(C)C#N)c1
inactive: [1] | [2] | [5] | [6] | [7] | [8] | [9] | [10] | [11] | [13] | [14]

O=C(O)c1ccc(S(=O)(=O)N(Cl)Cl)cc1
inactive: [1] | [2] | [3] | [4] | [5] | [6] | [7] | [8] | [9] | [10] | [11]

CC(=O)c1ccc(O)cc1
inactive: [1] | [2] | [5] | [6] | [7] | [8] | [9] | [10] | [11]

CCCCCCC=O
inactive: [1] | [2] | [3] | [4] | [5] | [6] | [7] | [8] | [11]

CSc1ccc(Cl)cc1
inactive: [1] | [2] | [3] | [4] | [5] | [6] | [7] | [8] | [9] | [10] | [11]

CCO[Si](CCC#N)(OCC)OCC
inactive: [1] | [12] | [2] | [5] | [6] | [7] | [8] | [11]

CCNC(=S)NCC
inactive: [1] | [2] | [5] | [6] | [7] | [8] | [9] | [10] | [11]

O=S(=O)(O)c1ccc(N=Nc2c(O)ccc3cc(S(=O)(=O)O)ccc23)cc1
inactive: [1] | [2] | [3] | [4] | [9] | [10] | [14]
active: [5] 30.8 µM and 54.5 µM | [7] 54.7 µM and 30.6 µM | [8] 54.7 µM and 27.3 µM | [11] 48.6 µM
27.4 µM (active) and inactive: [13]

COc1ccc(CCC(C)=O)cc1
inactive: [1] | [2] | [3] | [4] | [5] | [6] | [7] | [8] | [11]

Brc1ccc(Br)c(Br)c1
inactive: [1] | [2] | [3] | [4] | [5] | [6] | [7] | [8] | [11]

O=C(O)/C=C/C(=O)O
inactive: [1] | [2] | [6] | [7] | [8] | [9]

C[C@]12CC[C@@H]3c4ccc(O)cc4CC[C@H]3[C@@H]1C[C@@H](O)[C@@H]2O
inactive: [1] | [2] | [4] | [5] | [6] | [7] | [8] | [11]

C=CCCCCCCCCC(=O)O
inactive: [2] | [5] | [6] | [7] | [8] | [11]
active: [1] 43.6 µM

OC1C(O)C(O)C(O)C(O)C1O (stereo not given)
inactive: [1] | [12] | [2] | [5] | [6] | [7] | [8] | [11]

CCCCCCCO
inactive: [12] | [2] | [3] | [4] | [5] | [6] | [7] | [8] | [9] | [10] | [11]

C=CC(C)CCCC(C)(C)O (stereo not given)
inactive: [1] | [2] | [3] | [4] | [5] | [6] | [7] | [8] | [9] | [10] | [11]

CC(C)OC(=O)COc1ccc(Cl)cc1Cl
inactive: [1] | [2] | [3] | [4] | [5] | [7] | [8] | [9] | [10] | [11]
active: [6] 35 µM

CN(C)c1ccc(O)c2c1C[C@H]1C[C@H]3[C@H](N(C)C)C(=O)C(C(N)=O)=C(O)[C@@]3(O)C(=O)C1=C2O
inactive: [1] | [12] | [2] | [6] | [7] | [8] | [9] | [10] | [11]

N#Cc1ccccc1
inactive: [1] | [2] | [5] | [6] | [7] | [8] | [9] | [10] | [11] | [13] | [14]

COCCOC(=O)c1ccccc1C(=O)OCCOC
inactive: [1] | [2] | [3] | [4] | [5] | [6] | [7] | [8] | [9] | [10] | [11]

COc1ccc([N+](=O)[O-])cc1N
inactive: [1] | [2] | [3] | [4] | [5] | [6] | [7] | [8] | [9] | [10] | [11]

CCCCC(C=O)CC (stereo not given)
inactive: [12] | [2] | [3] | [4] | [5] | [6] | [7] | [8] | [9] | [10] | [11]

CC(C)OP(=O)(CP(=O)(OC(C)C)OC(C)C)OC(C)C
inactive: [1] | [2] | [5] | [6] | [7] | [8] | [9] | [10] | [11]

COC(=O)CCCC(=O)OC
inactive: [1] | [2] | [3] | [4] | [5] | [6] | [7] | [8] | [9] | [10] | [11]

CCCCOC(=O)c1ccc(N)cc1
inactive: [12] | [2] | [3] | [5] | [7] | [8] | [9] | [11]
active: [4] 26.9 µM and 21.1 µM | [10] 23.7 µM
inactive and 34.7 µM (active): [6]

O=C(O)c1ccc(C(=O)O)c(C(=O)O)c1
inactive: [12] | [2] | [3] | [4] | [5] | [6] | [7] | [8] | [9] | [10] | [11] | [13] | [14]

CC(CCO)CC(C)(C)C (stereo not given)
inactive: [12] | [2] | [3] | [4] | [5] | [6] | [7] | [8] | [11]

— PubChem BioAssay (Tox21)
